Test [1] in a line: NF-kB reporter suppression in CF airway cells – cell-based, GFP fluorescence, single concentration, confirmation (AID 602472).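 Also: stimulus PAF is a Pseudomonas aeruginosa filtrate and not platelet activating factor; plate controls were DMSO wells with stimulus for no effect and unstimulated DMSO wells for full effect.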 Conditions: KKLEB CF airway cells, PAF-induced NF-kB-GFP fluorescence, overnight; at 5 µM; stronger effect = higher value.
A short description of test [2]: NFkB reporter suppression in cystic fibrosis bronchial cells – cell-based, uHTS hits, panel, cytotoxicity readout, dose response (AID 624344). Conditions: CF bronchial epithelial cells, PAF-induced NFkB reporter inhibition, with PAF, run 1; at 79 µM (top of the series) unless noted.
Assay in test [3]: as above
Conditions: CF bronchial epithelial cells, PAF-induced NFkB reporter inhibition, with PAF, run 2; at 79 µM (top of the series) unless noted.

The nature of test [4]: HIF-2a driven luciferase blockers, single dose – luminescence, 786-0 RCC cells, confirmation (AID 651580;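 active = mean inhibition across four replicates of at least 40 percent at the single tested concentration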). Particulars: HIF-2a luciferase reporter luminescence, overnight, at 18.8 µM, stronger effect = higher value. (In general: In a reporter assay the amount or activity of a reporter protein is the signal.)
A short description of test [5]: HIF-1a luciferase reporter signal reduction – MiaPaCa-2 cells, single concentration, counter-screen for HIF-2a inhibitor project, confirmation (AID 651589;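 active = mean inhibition of the reporter signal across four replicates at the single tested dose of 50% or more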). Particulars: MiaPaCa-2 HIF-1a luciferase reporter, desferoxamine, overnight; at 18.8 µM; stronger effect = higher value.
The target of test [6] is PEG-3 (UniProt Q6IN02). The test can be described thus: inhibition of PEG-3 promoter-driven reporter – cell-based, HeLa, luciferase, CREF/GAPDH counter-screen panel, dose response (AID 624167). Particulars: CREF/GAPDH counter-screens; HeLa PEG-Prom luciferase reporter, overnight, run 1, dose range 1, at 100 µM (top of the series) unless noted. (In general: A counterscreen serves to expose hits that act by an unwanted route or on another target.)
Sequence of PEG-3 (Q6IN02 whole entry, looked up): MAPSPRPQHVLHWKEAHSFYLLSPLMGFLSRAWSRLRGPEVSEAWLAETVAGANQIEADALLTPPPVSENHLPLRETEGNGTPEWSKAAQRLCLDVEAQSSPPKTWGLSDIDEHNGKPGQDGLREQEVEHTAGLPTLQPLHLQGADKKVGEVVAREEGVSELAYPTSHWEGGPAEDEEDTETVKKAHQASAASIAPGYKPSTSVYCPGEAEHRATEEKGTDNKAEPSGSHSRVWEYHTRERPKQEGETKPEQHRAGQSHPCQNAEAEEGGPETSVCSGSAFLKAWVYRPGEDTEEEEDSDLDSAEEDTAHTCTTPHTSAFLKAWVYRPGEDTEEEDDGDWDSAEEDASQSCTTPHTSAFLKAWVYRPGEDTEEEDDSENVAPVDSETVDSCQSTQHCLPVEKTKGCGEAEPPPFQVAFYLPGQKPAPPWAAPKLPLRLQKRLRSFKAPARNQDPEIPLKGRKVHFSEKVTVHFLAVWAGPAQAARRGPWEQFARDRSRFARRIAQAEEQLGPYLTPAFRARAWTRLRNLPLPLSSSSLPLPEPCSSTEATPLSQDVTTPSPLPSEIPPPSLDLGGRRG

Test [7] deals with PEG-3 (UniProt Q6IN02). The description is as above. Conditions: CREF/GAPDH counter-screens; HeLa PEG-Prom luciferase reporter, overnight, run 2, dose range 1, at 100 µM (top of the series) unless noted.
In test [8] the target is Tumor necrosis factor receptor superfamily member 10B (Homo sapiens) (UniProt O14763). The test can be described thus: viability loss of caspase-8 NB7 cells with TRAIL – with/without TRAIL, luminescence panel, confirmation (AID 651596; in the data active = activity above about 50%). Particulars: NB7 neuroblastoma + caspase-8, TRAIL sensitization, NB7 Caspase-8, with TRAIL, mean of runs, at 10 µM, stronger effect = higher value.
Sequence of Tumor necrosis factor receptor superfamily member 10B (Homo sapiens) (O14763 whole entry, looked up): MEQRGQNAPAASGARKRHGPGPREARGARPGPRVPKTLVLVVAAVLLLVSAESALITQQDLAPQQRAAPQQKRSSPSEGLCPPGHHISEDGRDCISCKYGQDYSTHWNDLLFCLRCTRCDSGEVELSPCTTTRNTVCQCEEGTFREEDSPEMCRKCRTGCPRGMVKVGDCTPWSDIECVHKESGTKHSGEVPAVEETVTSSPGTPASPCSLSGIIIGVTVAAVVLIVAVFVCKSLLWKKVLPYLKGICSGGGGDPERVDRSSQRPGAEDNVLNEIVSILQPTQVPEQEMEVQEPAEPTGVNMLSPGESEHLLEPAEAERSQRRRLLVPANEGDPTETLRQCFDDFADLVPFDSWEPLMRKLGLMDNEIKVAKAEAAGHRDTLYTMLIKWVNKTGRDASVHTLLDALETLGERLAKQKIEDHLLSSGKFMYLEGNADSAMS
Assay in test [9]: as above
Conditions: NB7 neuroblastoma + caspase-8, without TRAIL, NB7 Caspase-8, without TRAIL, mean of runs, at 10 µM.

Usually inhibition stands for the relative decrease from the control value, in per cent.

The other results are listed elsewhere or left out. The source made the active and inactive calls. Rule as the data show it, unless noted: active = inhibition above about 40%; inactive = the rest.

`COc1cc(OC)cc(C(=O)N[C@H](C(=O)Nc2nc3ccccc3[nH]2)C(C)C)c1`: the inhibition was 85.8% (active) in [1], 84.2% in test [2] and 80.2% in test [3].

`O=C(CSc1nc(C2CC2)nc2ccccc12)Nc1cccc(O)c1`: the inhibition in [1] was 50.6% (active); in test [2] it was 90.6%; in test [3], 79.8%.

`Cc1ncc(CC(=O)n2cc(C(=O)c3cc(Cl)ccc3O)cn2)s1`: the inhibition in [1] was 47.9% (active); in [2], 100%; in test [3], 108%.

For `CN(C)C(=O)c1cccc(-c2cnc3sc(NCc4ccc5c(c4)OCO5)nn23)c1`, the results for the inhibition in test [1], in test [2] and in test [3] were 97.2% (active), 116% and 106%, respectively.

`Cc1ccc(Cc2c(-c3ccco3)nc3ccc(Cl)cn23)cc1`: the inhibition in test [1] was -82.3% (inactive).

For `COC(=O)c1ccc(NC(=O)c2ccccc2NS(=O)(=O)c2ccccc2)cc1`, the figures for the inhibition in [1], in [2] and in test [3] were 69.8% (active), 118% and 105%, respectively.

Regarding `Cc1cccc2sc(N(CCCN(C)C)C(=O)CCS(=O)(=O)c3ccccc3)nc12`, the inhibition in test [1] is 84.3% (active); in test [4], 22.5% (inactive); in [5], 98.9% (active); in test [2], 98.4%; in test [3], 102%.

Regarding `COc1cc(C2c3cc4c(cc3C(O)C3COC(=O)C23)OCO4)cc(OC)c1OC` (configuration not stated), the inhibition in test [1] was 83.3% (active); in test [2] it was -0.395%; in [3], 37.3%.

On to `COc1ccc(CNC(=O)C(c2ccc(O)cc2)N(Cc2ccco2)C(=O)c2snc(C(N)=O)c2N)cc1` (configuration not stated), for which the inhibition in test [1] was 49.2% (active); in test [2], 114%; in test [3], 104%.

With `COc1ccc(-c2ccc(CN3C(CC(C)C)C(=O)N(Cc4cn(CC5CCCCC5)nn4)CCS3(=O)=O)cc2)cn1` (configuration not stated), the inhibition in [1] was 36.1% (inactive).

For `CC(=O)Oc1c(C(=O)c2nnc(C)o2)c(=O)n(Cc2ccccc2)c2ccccc12`, the inhibition in test [1] was 59% (active); in test [2], 112%; in test [3], 101%.

As to `O=C1OC(Oc2ccc(Br)cc2)(c2ccccc2)c2ccccc21` (configuration not stated), the inhibition in test [1] is 4.99% (inactive).

Turning to `O=[N+]([O-])c1ccc(Oc2ccc(F)cc2Br)c2ccncc12`, the inhibition in [1] is 77.7% (active); in test [2] it was 116%; in test [3] it was 103%.

Consider `CC(C)C[C@H]1CNC(=S)N1C[C@H]1CCCN1C[C@H](Cc1ccc(O)cc1)N1C[C@H](Cc2ccc(O)cc2)N(CC2CCCCC2)C1=S`, for which the inhibition is 56.7% (active) in [1], 104% in test [2] and 111% in [3].

With `O=C1Nc2ccccc2/C1=C/c1ccnc2ccccc12`, the inhibition is 55% (active) in test [1], 106% in [2] and 111% in test [3].

`C=CCSc1nsc(NC(=O)Nc2cccc(C(C)=O)c2)n1`: the results for the inhibition in test [1], in [2] and in [3] were 98.3% (active), 109% and 101%, respectively.

For the compound `CCSc1nsc(NC(=O)Nc2cccc(C(C)=O)c2)n1`, the figures for the inhibition in test [1], in [2] and in test [3] were 98.9% (active), 117% and 97%, respectively.

`CC(C)CC1C(=O)N(Cc2cn(CC3CCCCC3)nn2)CCS(=O)(=O)N1Cc1ccc(-c2ccc(Cl)cc2)cc1` (configuration not stated): the inhibition in [1] was 32.8% (inactive).

`CN(C)c1ccnc2sc3c(=O)n(Cc4ccccc4)cnc3c12`: the inhibition in [1] was 91.5% (active); in test [2], 106%; in test [3], 97.7%.

As for `Clc1ccc2c(c1)C1=C(C(c3ccncc3)O2)C(c2ccc(Br)cc2)n2ncnc2N1` (configuration not stated), in [1], the inhibition is 50% (active).

For `COc1cccc2sc(N(CCCN(C)C)C(=O)CCS(=O)(=O)c3ccccc3)nc12`, the inhibition is 102% (active) in test [1], 88.9% in test [2] and 86.9% in [3].

Regarding `Cc1c(C)c2ccc(OCC(=O)N3CCN(c4cccc(Cl)c4)CC3)cc2oc1=O`, in test [1], the inhibition is 10.3% (inactive).

In the case of `O=C(NNc1ccccc1Cl)C(O)(c1cccc(C(F)(F)F)c1)c1cccc(C(F)(F)F)c1`, the inhibition is 63% (active) in [1], 115% in [2] and 105% in test [3].

Take `NC(=O)c1sc2nc3c(c(-c4ccccc4)c2c1N)CCC3`: the inhibition is 93.2% (active) in test [1], 114% in [2] and 104% in test [3].

As for `CCOC(=O)c1c(-c2ccccc2)oc2cc(Br)c(O)c(C=O)c12`, the inhibition in test [1] is 90.8% (active); in test [2], 90.8%; in test [3], 84.3%.

Consider `O=C(Nc1ccc(Cl)cc1)Nc1nnc(/C=C/c2ccccc2)s1`, for which the inhibition in test [1] is 50.8% (active).

On to `Cc1ccc(CCC(=O)Nc2ncc(Cc3cc(Cl)ccc3Cl)s2)o1`, for which the inhibition in test [1] is 83.8% (active); in [2] it was 101%; in test [3] it was 101%.

As to `CC(C)CC1C(=O)N(Cc2cn(Cc3ccco3)nn2)CCS(=O)(=O)N1Cc1ccc(-c2ccc(Cl)c(Cl)c2)cc1` (configuration not stated), the inhibition in [1] is 45.6% (active).

For the compound `CCOC(=O)C(C(=O)c1ccccc1)C(c1ccccc1)c1nccc2ccccc12` (configuration not stated), the inhibition in test [1] is 14.4% (inactive).

As for `C=CCc1cc(S(=O)(=O)c2ccc(O)c(CC=C)c2)ccc1O`, the inhibition in [1] is 48.8% (active); in [2], 111%; in [3] it was 99.2%.

With `CC(C)c1ccc2c(c1)c(SC(C)(C)C)c(CC(C)(C)C(=O)O)n2Cc1ccc(Cl)cc1`, the inhibition in test [1] was 41.5% (active).

Consider `Cc1ccc(NC(=O)Nc2nnc(-c3ccncc3)s2)cc1`, for which the inhibition in [1] is 59.6% (active); in test [2], 103%; in test [3], 114%.

As for `COc1cncc(-c2cnc3sc(NCCc4ccccn4)nn23)c1`, the inhibition in test [1] was 76.6% (active); in test [2], 102%; in test [3] it was 109%.

With `C=C1C(=O)[C@]23C[C@H]1CCC2[C@@]1(C)C(C[C@@H]3O)[C@](C)(C(=O)O)CC[C@@H]1O` (some centres not stated), the inhibition in [1] was 83% (active); in test [2] it was 97.1%; in [3], 104%.

For the compound `COc1ccccc1NC(=S)NC1CCCCCCCCCCC1`, the inhibition in [6] is 48.3%; in [7], 102% [run 2, dose range 1, at 50 µM].

As for `COc1cccc(C(=O)c2sc(NC(C)C)nc2N)c1`, the inhibition turned out to be 93.5% in [6] and 95.7% in [7].

For `CC(C)CC1C(=O)N(Cc2cn(CCC3OCCO3)nn2)CCS(=O)(=O)N1Cc1ccc(-c2ccc(F)cc2)cc1` (configuration not stated), the inhibition was 98.1% in test [6] and 93.8% in [7].

On to `Cc1nn(-c2ccccc2)c(Cl)c1/C=N/NC(=O)c1nn(C)cc1[N+](=O)[O-]`, for which the inhibition in test [1] was 14.2% (inactive). In addition, the figures for the activity in [8] and in test [9] were 40.9% and 46.5%, respectively.

For the compound `Cc1cc(C)c2c(N)c3ccccc3nc2n1`, the inhibition in test [6] was 102%; in [7], 101%.

On to `c1ccc(CN=C(NCc2ccccc2)NCc2ccccc2)cc1`, for which the inhibition worked out at 99.7% in test [6] and 102% in [7].

The record behind these values is PubChem BioAssay.
